Test results as given in PubChem BioAssay AID504339 (National Center for Advancing Translational Sciences (NCATS), 2011).
Out of some 390,000 compounds screened, about 17,000 (4.4%) were called active. Entries that show only a call come without a potency. Not shown: some 8% with an inconclusive outcome. The sample holds actives, similar compounds and a random draw of the others, so the mix is not that of the screen. Calls follow the shape of the dose curve; as a rule, active = well fitted inhibition curve with a large enough effect; inconclusive = small, poorly fitted or top-dose-only effect; inactive = no such curve, though single readings can be large or run the other way.

Target: Lysine-specific demethylase 4A (Homo sapiens) (UniProt O75164)
Sequence (O75164 whole entry, looked up, the tested form may be a part): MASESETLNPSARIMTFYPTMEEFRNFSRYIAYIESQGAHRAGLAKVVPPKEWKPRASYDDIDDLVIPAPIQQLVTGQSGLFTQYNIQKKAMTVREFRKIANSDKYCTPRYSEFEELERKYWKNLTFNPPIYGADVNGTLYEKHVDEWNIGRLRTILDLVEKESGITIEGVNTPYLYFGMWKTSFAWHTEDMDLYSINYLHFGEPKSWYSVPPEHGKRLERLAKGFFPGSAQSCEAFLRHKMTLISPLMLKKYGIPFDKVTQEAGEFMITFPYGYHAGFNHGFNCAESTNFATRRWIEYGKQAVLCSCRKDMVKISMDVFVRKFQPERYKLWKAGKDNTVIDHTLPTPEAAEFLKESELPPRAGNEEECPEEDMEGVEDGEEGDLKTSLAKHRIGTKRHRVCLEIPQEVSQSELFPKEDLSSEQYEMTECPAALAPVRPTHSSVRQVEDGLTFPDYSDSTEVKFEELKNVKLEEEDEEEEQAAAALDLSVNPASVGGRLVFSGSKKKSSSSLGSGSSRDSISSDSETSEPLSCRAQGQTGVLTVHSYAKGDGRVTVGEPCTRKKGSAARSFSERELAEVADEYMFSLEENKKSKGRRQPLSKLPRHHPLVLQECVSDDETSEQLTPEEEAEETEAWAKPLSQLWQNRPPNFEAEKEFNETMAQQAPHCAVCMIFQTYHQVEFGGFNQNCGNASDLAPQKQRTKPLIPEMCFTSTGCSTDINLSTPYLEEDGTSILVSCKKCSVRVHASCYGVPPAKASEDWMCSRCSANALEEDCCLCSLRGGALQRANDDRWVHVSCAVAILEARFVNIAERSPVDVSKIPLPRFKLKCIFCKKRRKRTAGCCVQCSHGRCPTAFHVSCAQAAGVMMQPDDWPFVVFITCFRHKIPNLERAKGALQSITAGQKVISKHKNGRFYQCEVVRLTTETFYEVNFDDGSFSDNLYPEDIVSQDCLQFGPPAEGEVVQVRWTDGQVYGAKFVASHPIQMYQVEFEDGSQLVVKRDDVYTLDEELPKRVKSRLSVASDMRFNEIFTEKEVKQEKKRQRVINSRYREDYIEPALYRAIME
Test: qHTS Assay for Inhibitors of JMJD2A-Tudor Domain; also: nearly all actives have a fitted effect of over 50% in size
Conditions: AlphaScreen JMJD2A-Tudor / H3K4me3 peptide binding; series mostly up to 114 µM
Potency is read from the fitted curve at half-maximal effect.

SMILES	Potency
Cc1cccc(OCC(=O)N(Cc2ccc(C(C)C)cc2)Cc2ccco2)c1C	inactive
OC[C@@H]1O[C@H](n2cnc3c(SCc4ccccc4)ncnc32)[C@H](O)[C@H]1O	inactive
COc1ccc(CCNC(=O)COC(=O)c2ccc[nH]c2=O)cc1	31.6 µM (active)
CCc1ccc(CN(Cc2ccco2)C(=O)COc2ccc(Cl)c(C)c2)cc1	inactive
O=C(NCc1ccccc1Cl)C1=Cc2cc(Br)ccc2OC1	inactive
CCOC(=O)C1CCN(c2ccc(C(=O)O)cc2[N+](=O)[O-])CC1	inactive
COc1ccccc1CN1CCC(CNC(=O)c2cnn(-c3cccc(Cl)c3)c2C2CCN(C(=O)OC(C)(C)C)CC2)CC1	inactive
O=C(NC1(C(F)(F)F)N=C(c2ccccc2)N(C2CCCCC2)C1=O)c1ccccc1F (stereo unspecified)	inactive
CCc1ccc2oc(-c3ccc(NC(=O)c4cc5ccccc5o4)cc3)nc2c1	inactive
Fc1cccc(-n2ncc3c2ncn2nc(-c4ccccc4Cl)nc32)c1	inactive
Cc1c(C(=O)NCc2ccccc2Br)oc2ccc3c(c12)C(=O)CC(C)(C)O3	inactive
CN1C(=O)c2ccccc2Sc2ccc(NC(=O)Cc3ccc(Cl)cc3)cc21	inactive
O=C(C1CCN(C2CCN(Cc3cccc4c3OCO4)CC2)CC1)N1CCOCC1	inactive
CNS(=O)(=O)c1ccc(NC(=O)C2CC(=O)N(c3ccc(Cl)cc3)C2)cc1 (stereo unspecified)	56.2 µM (active)
Cc1ccc(-n2c(=O)c3cccnc3n2CC(=O)Nc2ccccc2C(F)(F)F)cc1C	inactive
COc1cc(/C=C/C(=O)Nc2ccc(OC)c(S(=O)(=O)N3CCOCC3)c2)ccc1OCC#N	inactive
CCN(C(=O)COC(=O)c1sccc1C)c1c(N)n(Cc2ccccc2)c(=O)[nH]c1=O	inactive
CCc1ccc(NC(=O)c2sc3nc4c(cc3c2N)CN(CC)CC4)cc1	56.2 µM (active)
CC(=O)Nc1cccc(/C(C)=N/NC(=O)c2c(-c3ccccc3Cl)noc2C)c1	inactive
CNc1nnc(-c2ccco2)s1	inactive
CN1C(=O)c2[nH]nc(-c3ccc(F)cc3)c2C1c1ccccn1 (stereo unspecified)	inactive
Cc1ccc(N2CCN(c3ccc(C)cc3)C2c2ccccn2)cc1	25.1 µM (active)
Cc1cc(NS(=O)(=O)c2ccc3oc(=O)c4ncn(C)c4c3c2)ccc1Br	inactive

SMILES	Potency
CCC1CCCCN1C(=S)Nc1ccc(SC(F)F)cc1 (stereo unspecified)	inactive
CC(O)CN(Cc1ccc(Cl)cc1)CC(C)O (stereo unspecified)	8.91 µM (active)
Cc1ccc(C(=O)Nc2ccccc2F)cc1S(=O)(=O)N1CCOCC1	inactive
CCOCCCn1c(SCC(=O)Nc2ccc(CC)cc2)nc2ccccc2c1=O	inactive
COc1cccc2c1cc1c(=O)n(CC(=O)N3CCN(c4cccc(Cl)c4)CC3)nc(C)n12	inactive
Nc1ccn(C2CC(O)C(CO)O2)c(=O)n1 (stereo unspecified)	inactive
COc1ccc(-c2nn(-c3ccccc3)cc2/C=C2/SC(=S)N(CCCC(=O)O)C2=O)c(C)c1	44.7 µM (active)
CCn1c(C)c(C)c2cc(C(=O)N3CCN(c4cccc(C)c4C)CC3)ccc21	31.6 µM (active)
Cc1ccc(CNC(=O)CCc2c(C)nn(-c3ccc(N4CCCC4)nn3)c2C)cc1	inactive
Brc1ccc(OCCn2ccnc2)cc1	inactive
CCC(=C/c1sc2ccc3ccccc3c2[n+]1C)/C=C1\Sc2ccc3ccccc3c2N1C	50.1 µM (active)
O=c1ccc2c(-c3ccccc3S(=O)(=O)O)c3ccc(O)c(O)c3oc-2c1O	0.708 µM (active)
COc1ccc(Cl)cc1-n1c(CCC(=O)O)ccc1-c1ccc(C)cc1	inactive
O=C(CN1CCSCC1)N/N=C/c1ccc(F)cc1	3.16 µM (active)
O=C1OC(C(=O)Nc2cccc(Br)c2)Cc2ccccc21 (stereo unspecified)	inactive
O=C(Nc1cc(Cl)cc(Cl)c1)c1ccc2c(c1)N(Cc1cccc(Cl)c1)C(=O)c1ccccc1S2=O (stereo unspecified)	inactive
Cn1cnnc1SCC(=O)Nc1ccc(N2CCOCC2)cc1	inactive
Cc1nnc(N2CCC(C(=O)Nc3ccc(F)cc3)CC2)c2nn(-c3ccc(Cl)cc3)c(C)c12	inactive
Cc1ccc(C)c(N2CCN(Cc3nnc(-c4ccccc4)o3)CC2)c1	inactive
COc1cc(C(=O)NCC(c2ccc(Cl)cc2)N2CCOCC2)cc(OC)c1OC (stereo unspecified)	inactive
CCOCCCNC(=O)c1ccc2nc(CCc3ccccc3)oc2c1	inactive
O=C(O)c1c(CNCc2cccc(F)c2)c2ccccc2n1Cc1ccccc1	inactive
COc1ccccc1CNC(=O)CCn1c(=O)c2ccccc2n(CC(=O)Nc2cccc(Cl)c2)c1=O	inactive

SMILES	Potency
CNC(=O)[C@]1(C(F)(F)F)C[C@H](CCc2ccccc2)CCCO1	inactive
COc1ccc(C(=O)CSc2nccc(=O)[nH]2)cc1	inactive
O=C(Nc1cc(C(F)(F)F)ccc1Cl)c1cc2nc(-c3ccc4c(c3)OCO4)cc(C(F)(F)F)n2n1	inactive
CN(CC(=O)NCCc1ccc(F)cc1)CC(=O)Nc1ccc(F)c(F)c1F	inactive
O=C(Nc1ccc(F)cc1F)c1cnn(-c2ccc(F)cc2)c1-n1cccc1	inactive
CCc1c(Nc2ccccc2C)nc(N)[nH]c1=O	inactive
Cc1sc2nc(CSCC(=O)NC3CCCCC3)[nH]c(=O)c2c1C	inactive
CC(C)(C)c1ccc(OCC(=O)N2CCC(c3nc4ccccc4s3)CC2)cc1	inactive
COc1ccc(Cl)cc1NC(=O)CCS(=O)(=O)c1cc2c(cc1C)NC(=O)CO2	inactive
C=CCNCCCCOc1ccccc1	inactive
Cc1cccc(C)c1NC(=O)CSc1nnc(-c2ccccc2)n1Cc1ccc2c(c1)OCO2	inactive
Cc1cc(C)cc(OC(C)C(=O)Nc2nc3c(s2)CCCC3)c1 (stereo unspecified)	inactive
COc1ccc(C2C3=C(CCCC3=O)N(CC(=O)O)C3=C2C(=O)CCC3)cc1	inactive
Cc1cc(-c2n[nH]c(=S)n2/N=C/c2ccco2)n[nH]1	3.98 µM (active)
CCC(C)(C)NC(=O)C(c1cccc(OC)c1OC)N(CC(C)C)C(=O)CCC(=O)Nc1cc(C)on1 (stereo unspecified)	11.2 µM (active)
Cn1c(=O)oc2cc(S(=O)(=O)CCC(=O)NCCc3ccc(Cl)cc3)ccc21	inactive
O=C(c1ccc(S(=O)(=O)NCc2ccco2)cc1)N1CCN(c2ccccc2)CC1	inactive
COc1ccc(C(CCN2CCOCC2)c2c(OC)cc(OC)c3c2OC(=O)CC3c2ccc(OC)cc2)cc1 (stereo unspecified)	35.5 µM (active)
CCOC(=O)C(NC(C)=O)C(=O)Nc1ccc(OC)cc1 (stereo unspecified)	inactive
Cc1cccc(N=Nc2c(C)[nH]n(-c3ccccc3)c2=O)c1	11.2 µM (active)
O=C(CSc1cccc2cccnc12)N/N=C/c1cccnc1	inactive
Cc1cccc(NC(=O)Cn2c(=O)n(CCC(C)C)c(=O)c3cccnc32)c1	inactive
COc1ccc(-c2nnc(SCC(=O)Nc3ccccc3C)o2)cc1OC	inactive

SMILES	Potency
COc1cccc(CNC(=O)CCc2nc(-c3ccc(C)cc3)no2)c1	inactive
CN(CC(=O)NCc1ccc(Cl)cc1)S(=O)(=O)c1cccs1	89.1 µM (active)
Cc1cc(C)n2ncc(C(=O)Nc3cccc(C#N)c3)c2n1	inactive
Cc1ccc(C(=O)Nc2ccc(OCc3cc(=O)n4c5c(sc4n3)CCCC5)cc2)cc1	inactive
Cc1nc(Nc2ccc3c(c2)OCCO3)c2nnn(Cc3ccccc3Cl)c2n1	inactive
O=C(CCc1[nH]c2ccccc2c1Sc1ccccc1)N(CCO)CCO	79.4 µM (active)
CCCCc1nn2c(=O)cc(COC(=O)c3ccccc3NC(=O)C(C)(C)C)nc2s1	inactive
CC1CCCCC1NC(=O)CSc1nnc(-c2ccncc2)n1CCCN(C)C (stereo unspecified)	3.55 µM (active)
CCOn1c(=O)c(=O)n(O)c2ccccc21	44.7 µM (active)
COc1ccc(-c2noc(CSc3nc(C)cc(=O)[nH]3)n2)cc1OC	inactive
Cc1ccccc1CNC(=O)CCc1cn(Cc2ccccc2C)c2ccccc12	inactive
Cc1onc(-c2ccc(F)cc2F)c1C(=O)Nc1cccc(C(F)(F)F)c1	inactive
COc1cc(NS(=O)(=O)c2ccc3ccccc3c2)c2ncccc2c1	inactive
CC(=O)c1ccc(NC(=O)c2nc(-c3ccc(C)cc3)n3c2CCCCC3)cc1	inactive
COc1ccc(C2Sc3ccccc3NC3=C2C(=O)c2ccccc23)c(OC)c1OC (stereo unspecified)	14.1 µM (active)
O=c1[nH]c(CSc2ncc(-c3ccc(F)cc3)n2Cc2ccco2)nc2ccccc12	35.5 µM (active)
O=C(Nn1cc(C(=O)N2CCN(c3ccccc3F)CC2)c2ccccc2c1=O)c1cnccn1	25.1 µM (active)
Cc1ccc(COc2ccc(/C=N/NC(=O)CN3CCCCC3)cc2)cc1	inactive
CCOc1cc(C2C(C(=O)c3ccco3)=C(O)C(=O)N2Cc2ccccc2)ccc1O (stereo unspecified)	inactive
CCOc1ccc(CC(=O)NC2CCN(Cc3ccccc3)CC2)cc1	inactive
Cc1cc2c(cc3c(SCc4nc(-c5ccccc5)oc4C)nnc(C)n32)o1	inactive
COc1ccc(CN2CCCC(N3CCc4ccccc4C3)C2)c(O)c1 (stereo unspecified)	inactive
